Assay outcomes deposited in PubChem BioAssay by National Center for Advancing Translational Sciences (NCATS).
Pf growth 96h = P. falciparum growth inhibition at 96 hour, primary screen for plastid delayed-death inhibitors; P. falciparum luciferase reporter growth, 96 h; Potency, µM (series often up to 28.7 µM), for inactives: at the highest dose activity change, negative = inhibition, most hits filed as inhibitors; 6.9% of 320,000 active; also: potency is read from the fitted curve at half-maximal effect; % is scaled to controls: 0 for no effect and ±100 for the full control effect
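Compounds incubated with erythrocytes infected by luciferase-expressing P. falciparum (2% hematocrit, 0.05% parasitemia final) for 96 hours, 37 C in 5% CO2. Growth inhibition scored as decreased luciferase luminescence.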
HCMV inh = human cytomegalovirus inhibition | HFF cells, HCMV-luciferase reporter, 72 h; stronger effect = lower value | activity change, negative = inhibition, % at 57.5 µM | 4.5% of 410,000 active | AID 1259415; in the data active = activity change below about -60%; inconclusive = no clear call, values can overlap the other calls; inactive = above about -39%; also: % is scaled to controls: 0 for no effect and ±100 for the full control effect
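Cell-based, HFFs, 1000 cells/well, 16 h 37C; cpds in DMSO + HCMV-luc, MOI 1 PFU/cell; 72 h 37C; OneGlo luminescence after 5 min RT; norm. to buffer vs Salinomycin 10uM.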
Shiga inhibitor = inhibitors of Shiga toxin in Vero cells | Vero cells, Shiga toxin protein synthesis inhibition reporter | inhibition, % at 38.7 µM | 9.2% of 290,000 active | AID 2315; in the data active = inhibition mostly above about 28%, no sharp cut-off; inactive = mostly below about 43%; also: 0% is about no effect
HCV inh = HCV inhibition; Potency, µM (doses to about 41.8 µM), without a hit: at the top dose activity change, negative = inhibition, usual class: inhibitors; 3.4% of 340,000 active; Huh7.5.1 HCVcc-Cre infection, luciferase reporter, 44 h; AID 651820; also: potency is read from the fitted curve at half-maximal effect; % is scaled to controls: 0 for no effect and ±100 for the full control effect
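A cell-based infection assay in which seeded cells (1,000 per well) receive test compound after 4 h, are inoculated with HCVcc-Cre at approximately 0.5 moi, and are incubated 44 h before luminescence detection.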
CHX counter = affects cycloheximide protein synthesis inhibition readout, counter-screen; cell reporter, cycloheximide protein synthesis inhibition counterscreen; max response, %; 12% of 300,000 active; in the data active = max response mostly above about 13%, no sharp cut-off; inactive = mostly below about 14%; also: read at 38.3 µM for the half of the compounds with a filed dose; 0% is about no effect
Pf growth 48h = inhibits P. falciparum growth in the first generation, 48 h. P. falciparum luciferase growth in erythrocytes, 48 h. Potency, µM (series often up to 28.7 µM), inactives show top-dose activity change, negative = inhibition, hits mostly inhibitors. 5.9% of 310,000 active; also: potency is read from the fitted curve at half-maximal effect; % is scaled to controls: 0 for no effect and ±100 for the full control effect
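In quantitative HTS format, infected erythrocytes bearing luciferase-reporter parasites were treated for a single generation at 37 C. Luminescence after adding detection reagent served as the growth measure.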
Starred values were filed as active, the others as inactive; ? = inconclusive; · = no result shown; [ ] = remark or other dose. Compounds with a hit are over-represented: about 21% of the library has one in this group of screens. Unless noted, calls follow the shape of the dose curve; as a rule, active = well fitted inhibition curve with a large enough effect; inconclusive = small, poorly fitted or top-dose-only effect, or another doubt; inactive = no such curve, though single readings can be large or run the other way.

SMILES	Pf growth 96h	HCMV inh	Shiga inhibitor	HCV inh	CHX counter	Pf growth 48h
CC(=O)c1c(C(C)=O)c(C)n(Cc2ccccc2)c1C	·	-18	1	0%	-3	-26%
COC(=O)Cc1c(C)nc2nc(NCc3ccc(Br)cc3)[nH]n2c1=O	·	12	·	·	·	·
O=[N+]([O-])c1ccc2ncnc(Nc3ccc4c(c3)OCCO4)c2c1	?	-28	-17	-5%	12	9.3µM*
CC1CN(c2ncc(/C=N/NC(=O)c3ccccc3O)s2)CC(C)O1 (stereo not drawn)	?	117	1	-19%	16	?
O=C(COC(=O)c1ccc(O)cc1)c1ccc2c(c1)OCCO2	?	56	·	5%	·	?
COc1cc(C(=O)N2CCN(c3ncnc4sc(C)c(C)c34)CC2)cc(OC)c1OC	-27%	-79*	-9	5.6µM*	-3	?
CCCCN1C(=O)C(=O)N(CC(=O)c2ccc3c(c2)OCO3)C1=O	11%	-6	·	15%	·	8%
COc1ccc(CNC(=O)CCC(=O)N2CC3CCCN3c3ccccc32)cc1 (stereo not drawn)	·	14	·	·	·	·
CCc1nc(NCC2CCCO2)c2oc3ccccc3c2n1 (stereo not drawn)	?	-84*	-6	?	4	?
Cc1ccc2oc(C(=O)NCC(c3ccc(Cl)cc3)N3CCOCC3)c(C)c2c1 (stereo not drawn)	·	-3	·	·	·	·
COc1ccc(C(=O)C2CCCN(C3Cc4ccccc4C3)C2)c(OC)c1 (stereo not drawn)	-12%	-20	74*	?	24*	23%
c1ccc(N2CCN(c3ncnc4c3nc3n4CCCCC3)CC2)cc1	·	-76*	·	·	·	·
CN(C)S(=O)(=O)c1cccc(NC(=O)CCc2c[nH]c3ccccc23)c1	18%	-27	4	?	11	-8%
CSc1nc(Oc2ccc(Cl)cc2)c2sccc2n1	9.3µM*	-15	6	2%	-3	?
O=C(CCc1c[nH]c2ccccc12)NCCc1ccc2c(c1)OCCO2	-17%	-17	84*	?	17	?
CCOc1ccc(S(=O)(=O)N2CCN(C(=S)NCc3ccccc3)CC2)cc1	2.1µM*	-6	-10	?	1	2.3µM*
CC(=O)Nc1ccc(NC(=O)CSc2nc(=O)n(CCCN3CCOCC3)c3c2CCC3)cc1	·	-13	·	·	·	·
CCN1C(=O)[C@H]2[C@@H](c3ccc(-c4cccc(Cl)c4)cc3)N[C@@](Cc3ccccc3)(C(=O)OC)[C@H]2C1=O	4.7µM*	-5	·	?	·	4.7µM*
Cn1c(-[n+]2c(-c3ccccc3)cc(-c3ccccc3)cc2-c2ccccc2)nc2c([N+](=O)[O-])cccc21	?	-60*	-6	?	-3	12µM*
O=C(CN1CCOCC1)Nc1ncc(Cc2ccccc2Cl)s1	-3%	68	-9	-23%	7	-6%
CCOC(=O)CS(=O)(=O)c1ccc(O)cc1	?	-39	-7	13%	-3	-6%[5.75 µM]
Oc1c(C(c2ccccc2Cl)N2CCC(O)CC2)sc2nc(-c3ccco3)nn12 (stereo not drawn)	·	16	·	·	·	·
COc1ccccc1N1CCN(C(=O)CCNS(=O)(=O)c2ccc(Br)s2)CC1	41%	57	15	?	-3	-19%
Cn1cccc1CNC(=O)Nc1ccc(Cl)c(Cl)c1	0%	41	86	-28%	37*	176%
O=C(Nc1cccc(Cl)c1)c1ccc2ncsc2c1	92%	-10	90*	?	44*	56%
SMILES	Pf growth 96h	HCMV inh	Shiga inhibitor	HCV inh	CHX counter	Pf growth 48h
CS(=O)(=O)N(CC(=O)N1CCCC1)c1ccc(Cl)cc1Cl	0%	-28	-5	2.8µM*	-2	33%
COc1ccc(CCn2c(N)c(C(=O)NCc3ccco3)c3nc4ccccc4nc32)cc1OC	18%	·	18	?	12	5.2µM*
CCn1c(/C=C/c2ccccc2F)nc2ccccc2c1=O	?	?	12	?	18*	4%
Cc1c(C(=O)N2CCN(S(=O)(=O)c3ccc(F)cc3)CC2)oc2ccccc12	?	-32	·	-8%	·	-24%
COc1ccc(Cl)cc1C(=O)NNC(=O)c1ccncc1	?	11	·	-7%	2	23%
COc1ccc(CCn2c(N)c(C(=O)NCc3ccco3)c3nc4ccccc4nc32)cc1	-21%	-75*	-4	?	-1	?
O=C(CNC(=O)c1ccc(Cl)cc1Cl)OCC(=O)N1CCCC1=O	25%	4	·	3%	·	46%
CCCCN(CCCC)NC(=O)c1ccccc1	?	59	-13	14%	8	18%
Cc1cc(C(c2ccc(C)o2)c2ccc(C)o2)c(O)c([N+](=O)[O-])c1	-12%	23	14	-9%	-3	·
CCOC(=O)c1sc(=NC(=O)c2cccc(Br)c2)n(C)c1C	90%	-18	18	-5%	20*	109%
O=c1c2ccccc2nc(-c2ccco2)n1/N=C/c1ccco1	·	-23	55	-17%	16*	51%
CC(OC(=O)CSc1ccc([N+](=O)[O-])cc1)C(=O)NCc1ccccc1 (stereo not drawn)	1%	·	·	5%	·	2%
COCCn1c(N)c(N(Cc2ccccc2)C(=O)c2ccc3ccccc3c2)c(=O)[nH]c1=O	?	?	12	4%	-2	10µM*
CCOc1ccc(N(CC(=O)Nc2ccc(C)c(C)c2)S(=O)(=O)c2c(C)noc2C)cc1	?	-71*	6	?	7	?
Cc1ccn2cc(-c3cccc(NC(=O)c4cccs4)c3)nc2c1	?	-30	36	-26%	22*	75%
COC(=O)c1nn(-c2ccccc2)nc1-c1nn(-c2ccccc2)nc1C(=O)OC	?	22	-8	8%	-4	·
CCN(CC)C1Oc2cc3c(cc2C(c2cc(OC)c(O)c(OC)c2)C1C)OCO3 (stereo not drawn)	·	62	·	-23%	·	·
O=C(O)c1cc(O)c(O)c(O)c1	8.5µM*	·	·	·	·	?
Cc1ccc(O)c(Nc2ncnc3ccc([N+](=O)[O-])cc23)c1	-18%	?	-9	-10%	-1	?
Cc1cc2[nH]c(=O)c(=O)[nH]c2cc1S(=O)(=O)NC1CCCCC1C (stereo not drawn)	4.7µM*	·	-4	10%	-2	-1%
Cc1noc(C)c1COc1ccc(C(=O)NCC(c2c(F)cccc2Cl)N(C)C)cc1 (stereo not drawn)	9.3µM*	2	·	12%	·	?
Cc1noc(C)c1CSCC(=O)N(C)CC(=O)Nc1ccccc1Br	18%	-13	·	16%	·	0%
C[C@H]1[C@@H](NC(=O)Nc2ccccc2)CC[C@@]23CCCN2C(=O)CCC[C@@H]13	·	0	·	·	·	·
COc1ccc(Cn2c(C)c(C)c(C#N)c2NC(=O)Nc2cccc(Cl)c2)cc1	59%	26	25	-21%	14	33%
CC(C)C(=O)NC(c1ccc(Cl)cc1Cl)c1ccc2cccnc2c1O (stereo not drawn)	?	-104*	·	2.2µM*	15	?
COc1cccc(CN(C)C(=O)c2cccc(OC3CCN(C4CCCC4)CC3)c2)c1	39%	-15	-2	?	-1	?
